According to PubChem BioAssay (EPA / NIEHS):
Inconclusive results are not listed. Activity calls are given as the source filed them. The calls were made as follows, unless noted: active = hit-call score of the fitted dose curve at least 0.9, where 1 is the maximum; inactive = score below 0.9.

Tests used:
[1] = CCTE_Mundy_HCI_Cortical_NOG_NeuriteLength: CCTE's Neurite Outgrowth Assay in rat cortical cells for Neurite Length, Mundy Lab (AID 2284213)
How it was run: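 Neurite length was read by high-content imaging of βIII-tubulin-labelled neurites in rat primary cortical cultures. Activity was fitted relative to DMSO.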

[2] = CCTE_Mundy_HCI_Cortical_Synap_Neur_Matur_NeuriteSpotCountPerNeuron: CCTE's Synaptogenesis and Neurite Maturation Assay in rat cortical cells for Neurite Spot Count per Neuron Count, Mundy Lab (AID 2284215)
How it was run: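 Read-out: neurite-associated synaptophysin puncta per neuron, imaged by high-content analysis after MAP2, synaptophysin and Hoechst staining. Rat primary cortical cultures, dosed DIV 7 through DIV 12; DMSO served as baseline.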

[3] = CCTE_Mundy_HCI_Cortical_Synap_Neur_Matur_NeuriteCount: CCTE's Synaptogenesis and Neurite Maturation Assay in rat cortical cells for Neurite Count, Mundy Lab (AID 2284222);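 also: exposure from day 7 to day 12 in vitro with readout at day 12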
How it was run: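 Primary rat cortical cells were plated, treated with AraC at DIV 5, then exposed to chemicals from DIV 7 through DIV 12. After fixation and immunostaining for MAP2 and synaptophysin, imaging quantified neurites, with DMSO as the negative control.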

[4] = CCTE_Mundy_HCI_Cortical_Synap_Neur_Matur_CellBodySpotCount: CCTE's Synaptogenesis and Neurite Maturation Assay in rat cortical cells for Cell Body Spot Count, Mundy Lab (AID 2284223)
How it was run: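 Read-out: cell body-associated synaptophysin puncta per neuron, imaged after MAP2, synaptophysin and Hoechst staining. Rat cortical cells, AraC DIV 5, chemical dosing DIV 7, fixation DIV 12. Activity fitted in positive direction relative to DMSO baseline.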

[5] = CCTE_Mundy_HCI_hNP1_Pro_ResponderAvgInten: CCTE's Proliferation Assay in human neuroprogenitor cells, Mundy Lab (AID 2284224; active = hit-call score of the fitted dose curve at least 0.9, where 1 is the maximum;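 also: human neural progenitor cells hNP1 derived from WA09 embryonic stem cells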)
How it was run: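 Human neuroprogenitors (hNP1, WA09 lineage) receive test chemical after 40 to 44 hours of attachment. A four-hour BrdU pulse begins twenty hours later, followed by fixation and high content imaging; signal is referenced to DMSO controls.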

[6] = UKN2_HCS_IMR90_cell_viability: Viability Assessment in the University of Konstanz (UKN) Leist Lab Neural Crest Cell Migration Assay in human induced IMR90 Pluripotent Stem Cells (UKN2) (AID 2284233);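 also: viability of neural crest cells differentiated from IMR90 iPSC measured by calcein-AM fluorescence imaging; cells exposed to compound for 24 h after a 24 h migration phase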
How it was run: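 iPSC-derived (IMR90) neural crest cells seeded around silicone stoppers on PLO/laminin/fibronectin; after 24 h migration in N2-S with EGF/FGF, chemical added for 24 h. Calcein-AM/Hoechst stained 30 min, high-content imaged; bidirectional fit versus DMSO.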

[7] = CCTE_Mundy_HCI_Cortical_NOG_NeuronCount: CCTE's Neurite Outgrowth Assay in rat cortical cells for Neuron Count, Mundy Lab (AID 2284236; active = hit-call score of the fitted dose curve at least 0.9, where 1 is the maximum;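 also: neurons counted by imaging betaIII-tubulin and Hoechst stained cortical cells; cells exposed to compound for about 48 hours before fixation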)
How it was run: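 Read-out: neuron number by high-content imaging of betaIII-tubulin (Alexa Fluor-488) and Hoechst-labelled rat primary cortical cells.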

[8] = CCTE_Mundy_HCI_Cortical_NOG_BPCount: CCTE's Neurite Outgrowth Assay in rat cortical cells for Branch Point Count, Mundy Lab (AID 2284237)
How it was run: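 Measured 50.33 h after dosing, this morphology endpoint uses rat primary cortical cultures labelled for betaIII-tubulin. Branch points are quantified by high-content imaging, with DMSO as negative control and baseline.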

[9] = CCTE_Mundy_HCI_hNP1_Casp3_7: CCTE's Caspase-Glo 3/7 Assay in human neuroprogenitor cells for Apoptosis, Mundy Lab (AID 2284240)
How it was run: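 Neuroepithelial-lineage stem cells from WA09 embryonic cells were treated with chemicals after 40–44 h of culture. Twenty-four hours later, caspase-3/7 activation was detected luminescently after a 30 min room-temperature reagent step, with DMSO as baseline.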

[10] = CCTE_Mundy_HCI_hNP1_CellTiter: CCTE's Cell Titer-Glo 2 Assay in human neuroprogenitor cells for Viability, Mundy Lab (AID 2284241; active = hit-call score of the fitted dose curve at least 0.9, where 1 is the maximum)
How it was run: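 Measures ATP content in human neural progenitors derived from WA09 embryonic cells. Read-out at 26.5 hours after dosing, with DMSO serving as the negative control and baseline.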

[11] = IUF_NPC2c_oligodendrocyte_migration_120hr: Leibniz Research Institute for Environmental Medicine (IUF) 120-hour Neural Progenitor Cell Migration Assay for Oligodendrocyte Migration (NPC2c) (AID 2284297);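 also: O4-positive oligodendrocyte migration distance divided by radial glia migration distance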
How it was run: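 hNPC spheres (GW 16-19 cortex), PDL/laminin, DMEM/F12 3:1 + 1% N2, 37C. Dosing day 0–5, half feed day 3, DMSO ≤0.1%. Fixed 120 h; O4 ICC + Hoechst, HCI. Readout: mean oligodendrocyte distance from sphere edge / radial glia distance.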

[12] = IUF_NPC2a_radial_glia_migration_72hr: Leibniz Research Institute for Environmental Medicine (IUF) 72-hour Neural Progenitor Cell Migration Assay for Radial Glia Migration (NPC2a) (AID 2284299)
How it was run: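 Primary hNPC spheres, fetal brain GW 16-19, on PDL/laminin; DMEM/F12 3:1 + 1% N2. Compound dosed day 0, 7 conc. + SC, half-medium refresh day 3. 72 h brightfield, migration distance core-to-front (um), 4 directions averaged.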

[13] = IUF_NPC2b_neuronal_migration_120hr: Leibniz Research Institute for Environmental Medicine (IUF) 120-hour Neural Progenitor Cell Migration Assay for Neuron Migration (NPC2b) (AID 2284300)
How it was run: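 hNPC spheres, PDL/laminin, DMEM:F12 3:1 + 1% N2, 37C/5% CO2; 7 concentrations + solvent control (DMSO ≤0.1%), 5 d exposure, half-feed day 3. Fix 120 h, TUBB3 ICC, HCI: mean neuron migration distance ÷ glia distance.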

[14] = IUF_NPC3_neuronal_differentiation_120hr: Leibniz Research Institute for Environmental Medicine (IUF) 120-hour Neuronal Differentiation Assay (NPC3) (AID 2284301)
How it was run: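 Primary human fetal neural progenitor spheres (GW 16-19, 0.3 mm) plated on poly-D-lysine/laminin in N2 medium, exposed from day 0 for 120 h with half-medium refresh at day 3. TUBB3+ cells as percent of Hoechst nuclei in migration area; DMSO baseline.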

[15] = IUF_NPC4_neurite_area_120hr: Leibniz Research Institute for Environmental Medicine (IUF) 120-hour Neuronal Morphology Assay for Neurite Area (NPC4) (AID 2284305; active = hit-call score of the fitted dose curve at least 0.9, where 1 is the maximum)
How it was run: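 Human fetal cortex-derived neural progenitor spheres (0.3 mm, GW 16-19) plated on poly-D-lysine/laminin in N2 differentiation medium and exposed from day 0 for 120 h across 7 concentrations plus solvent control. Neurite area is mean pixel area per TUBB3-positive neuron via skeletonization, analysed relative to DMSO.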

[16] = IUF_NPC2-5_cytotoxicity_72hr: Cytotoxicity Assessment at 72 hours in the Leibniz Research Institute for Environmental Medicine (IUF) Neural Progenitor Cell Migration and Differentiation Assay for Cytotoxicity (NPC2-5) (AID 2284306; active = hit-call score of the fitted dose curve at least 0.9, where 1 is the maximum;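 also: LDH release into supernatant measured by resorufin fluorescence marking membrane damage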)
How it was run: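 Human fetal (GW 16-19) neural progenitor spheres, 0.3 mm, plated on poly-D-lysine/laminin in N2 differentiation medium and exposed from day 0 to 7 concentrations plus solvent control (DMSO ≤0.1%). LDH-dependent resazurin-to-resorufin fluorescence in supernatant at 72 h.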

[17] = IUF_NPC2-5_cytotoxicity_120hr: Cytotoxicity Assessment at 120 hours in the Leibniz Research Institute for Environmental Medicine (IUF) Neural Progenitor Cell Migration and Differentiation Assay (NPC2-5) (AID 2284307; active = hit-call score of the fitted dose curve at least 0.9, where 1 is the maximum)
How it was run: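 hNPC spheres on PDL/laminin, N2 medium, 37C; 7 concs + solvent control, DMSO ≤0.1%; 5-day exposure, half medium changed day 3. LDH in supernatant at 120 h, resazurin→resorufin fluorescence, gain-of-signal.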

[18] = IUF_NPC2-5_cell_number_120hr: Cell Number Assessment at 120 hours in the Leibniz Research Institute for Environmental Medicine (IUF) Neural Progenitor Cell Migration and Differentiation Assay (NPC2-5) (AID 2284308);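 also: count of Hoechst-stained nuclei in migration zone around plated human neural progenitor spheres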
How it was run: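 Hoechst-stained nuclei within the migration area were counted by automated high content imaging after 120 h. Single hNPC spheres differentiated on poly-D-lysine/laminin in DMEM/F12 (3:1) with 1% N2, compound present throughout, DMSO ≤0.1%.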

[19] = IUF_NPC2-5_viability_120hr: Viability Assessment at 120 hours in the Leibniz Research Institute for Environmental Medicine (IUF) Neural Progenitor Cell Migration and Differentiation Assay (NPC2-5) (AID 2284312)
How it was run: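 Human fetal (GW 16-19) neural progenitor spheres of 0.3 mm were plated on poly-D-lysine/laminin in N2 differentiation medium and exposed from day 0 for 120 h, with half-medium refresh at day 3. Viability was read as alamar blue resazurin-to-resorufin fluorescence against DMSO.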

[20] = IUF_NPC1_cytotoxicity_72hr: Cytotoxicity Assessment at 72 hours in the Leibniz Research Institute for Environmental Medicine (IUF) Neural Progenitor Cell Proliferation Assay (NPC1) (AID 2284332; active = hit-call score of the fitted dose curve at least 0.9, where 1 is the maximum;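 also: rising LDH signal means more cytotoxicity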)
How it was run: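 Spheres of primary human neural progenitors are plated one per well on day 0 in growth-factor medium and dosed at once. After three days at 37C, supernatant LDH is measured fluorimetrically via resazurin reduction.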

[21] = CCTE_Mundy_HCI_iCellGluta_NOG_NeuronCount: CCTE's Neurite Outgrowth Assay in iCellGluta cells for Neuron Count, Mundy Lab (AID 2284340; active = hit-call score of the fitted dose curve at least 0.9, where 1 is the maximum;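 also: cells fixed about 48 h after compound addition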)
How it was run: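 Neuron count read by automated high-content imaging of Hoechst 33342 and betaIII-tubulin/Alexa Fluor-488 labelling in human iPSC glutamatergic neurons. Activity fitted relative to DMSO.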

Measured: outcome

CC(C)c1nn(C(=O)NC(C)(C)C)c(=O)n1N
inactive: all assays above
